Activity calls are given as the source filed them. How the source made its calls: active means hit-call score of the fitted dose curve at least 0.9, where 1 is the maximum; inconclusive means response in the unintended direction; inactive means score below 0.9.
Each compound was assayed against D(1A) dopamine receptor (Homo sapiens) (UniProt P21728) (assay: ERF_FR_GPCR_hDRD1: Eurofins (ERF) G Protein-Coupled Receptor (GPCR) Radioligand Binding LeadHunter Assay for human Dopamine Receptor D1 Antagonism, conducted at France lab site).
D(1A) dopamine receptor (Homo sapiens), sequence (P21728 whole entry, looked up): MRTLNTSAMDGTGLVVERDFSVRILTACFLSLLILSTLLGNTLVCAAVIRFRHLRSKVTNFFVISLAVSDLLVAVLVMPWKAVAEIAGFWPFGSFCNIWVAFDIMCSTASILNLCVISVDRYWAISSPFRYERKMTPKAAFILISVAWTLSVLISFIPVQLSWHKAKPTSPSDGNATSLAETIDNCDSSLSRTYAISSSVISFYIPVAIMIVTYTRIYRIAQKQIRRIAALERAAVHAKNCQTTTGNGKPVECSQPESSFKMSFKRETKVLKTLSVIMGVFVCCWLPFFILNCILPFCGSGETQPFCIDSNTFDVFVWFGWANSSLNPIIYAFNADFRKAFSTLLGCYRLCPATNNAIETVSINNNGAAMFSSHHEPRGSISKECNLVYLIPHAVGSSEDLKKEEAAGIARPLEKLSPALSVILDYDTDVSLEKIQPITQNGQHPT
Description: ERF_FR_GPCR_hDRD1 is a biochemical, single-readout assay that uses extracted gene-proteins in a cell-free assay. Measurements were taken 1 hour after chemical dosing in a 96-well plate. See D1 Human Dopamine GPCR Binding (Antagonist Radioligand) Assay, Cerep.ERF_FR_GPCR_hDRD1 is an assay component calculated from the ERF_FR_GPCR_hDRD1 assay. It is designed to measure radioligand binding using a type of binding reporter as detected by scintillation counting with radiometry technology.Data from the assay component ERF_FR_GPCR_hDRD1 was analyzed at the assay endpoint, ERF_FR_GPCR_hDRD1, in the positive analysis fitting direction relative to DMSO as the negative control and baseline of activity. Using a type of binding reporter, loss-of-signal activity can be used to understand changes in binding as they relate to gene DRD1. To generalize the intended target to other relatable targets, this assay endpoint is annotated to the gpcr intended target family, where the subfamily is dopamine.
Human cells are incubated for 60 minutes at room temprature with [3H]SCH 23390 ligand (0.3 nM) and SCH 23390 as control inhibitor.Test Sample Requirements: Minimum for 1) Screen: 60 ul of 10 mM stock -OR- 1 mg (pre-weighed) for 10 uM final testing. 2) Dose Response: 90 ul of 10 mM stock -OR- 1 mg (pre-weighed) for a top concentration at 10 uM.

SMILES | AC50 | outcome
O=C(/C=C/c1ccc(O)cc1)CC(=O)/C=C/c1ccc(O)cc1 | 1070 nM (active) | 
COc1cc(/C=C/C(=O)CC(=O)/C=C/c2ccc(O)c(OC)c2)ccc1O | 2040 nM (active) | 
COc1cc(CCC(=O)CC(=O)CCc2ccc(O)c(OC)c2)ccc1O |  | inactive

— PubChem BioAssay AID2284158 (EPA ToxCast)
